The values below come from PubChem BioAssay (NCATS).

For experiment [1], the target named is 3',5'-cyclic-AMP phosphodiesterase 4B (Homo sapiens) (UniProt Q07343). Briefly: qHTS Assay for Inhibitors of PDE-IV (AID 607; active = well fitted activation curve with a large enough effect in the main read-out, with a control signal flat, not every such curve was filed as active; also: potency is read from the fitted curve at half-maximal effect). As to conditions: HEK293 ACTOne CNG channel cells, membrane potential fluorescence; series mostly up to 22.9 µM. The essentials: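 Live HEK293 cells with a modified cyclic nucleotide-gated (CNG) channel report intracellular cAMP via membrane-potential dye fluorescence (ex 535/em 590 nm). Endogenous PDE-IV was targeted. Compounds were tested at up to 22.9 uM final; RO 20-1724 100 uM served as control.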
3',5'-cyclic-AMP phosphodiesterase 4B (Homo sapiens), sequence (Q07343 whole entry, looked up): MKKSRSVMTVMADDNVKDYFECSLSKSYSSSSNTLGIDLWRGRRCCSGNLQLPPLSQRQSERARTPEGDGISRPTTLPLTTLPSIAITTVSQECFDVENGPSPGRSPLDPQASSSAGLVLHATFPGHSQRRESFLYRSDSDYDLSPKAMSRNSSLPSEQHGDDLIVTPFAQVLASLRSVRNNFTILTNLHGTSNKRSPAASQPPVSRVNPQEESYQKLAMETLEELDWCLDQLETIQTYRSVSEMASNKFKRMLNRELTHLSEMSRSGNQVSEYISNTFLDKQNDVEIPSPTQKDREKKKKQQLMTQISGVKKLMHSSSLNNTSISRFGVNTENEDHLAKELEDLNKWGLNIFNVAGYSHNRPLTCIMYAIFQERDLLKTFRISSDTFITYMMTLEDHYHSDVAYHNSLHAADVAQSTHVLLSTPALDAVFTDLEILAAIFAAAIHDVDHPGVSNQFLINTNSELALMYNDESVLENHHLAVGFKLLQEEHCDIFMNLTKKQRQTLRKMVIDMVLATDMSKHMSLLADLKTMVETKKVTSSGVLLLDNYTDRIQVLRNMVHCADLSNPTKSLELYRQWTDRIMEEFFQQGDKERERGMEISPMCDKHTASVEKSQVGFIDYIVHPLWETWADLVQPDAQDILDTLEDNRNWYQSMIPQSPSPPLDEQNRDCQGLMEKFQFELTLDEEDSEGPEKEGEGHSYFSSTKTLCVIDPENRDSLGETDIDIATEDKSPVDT
On the technique in general: Quantitative high-throughput screening tests each substance at several concentrations.

A short description of experiment [2]: Cell Viability - Mesenchymal (AID 546).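 Also: cells exposed to compound for 40 hours before reading.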 As to conditions: mesenchymal cells viability, qHTS; series mostly up to 91.7 µM. The method, boiled down:
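CellTiter-Glo luminescence (intracellular ATP, 20 min room temperature) after 40 hr compound exposure at 37 °C of 1000 glomerulus-derived human kidney mesenchymal cells/well; AC50 values obtained by fitting qHTS concentration-response data to the Hill equation.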

Experiment [3] can be described thus: Cellular Toxicity (caspase-3) HepG2 (AID 654).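 Also: cells exposed to compound for 16 hours before reading; 0% = DMSO alone and 100% = caspase signal from 100 µM tamoxifen.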 The settings on record: HepG2 caspase-3 activation, luminescence, 0% = DMSO only, 100% = tamoxifen; series mostly up to 92.2 µM. The essentials: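 Caspase 3/7 activation in HepG2 is measured as rising luminescence after a 16 hr treatment at 37 °C. Values are scaled between DMSO basal and 100 uM tamoxifen, and AC50 is fitted with the Hill equation.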

Experiment [4] is described as follows: Cellular Toxicity (caspase-3) Jurkat (AID 655).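 Also: cells exposed to compound for 16 h at 37 °C before reading.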 As to conditions: Jurkat caspase-3 activation, luminescence, DMSO = 0%, tamoxifen = 100%; at 92.2 µM (top of the series). The method, boiled down: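 Luminescent caspase-3/7 readout (aminoluciferin substrate cleavage) in human T-cell leukemia Jurkat cells after 16 hr compound exposure. Concentration-response normalized to DMSO and 100 uM tamoxifen; AC50 by standard Hill equation.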

Experiment [5] in a line: Cellular Toxicity (caspase-3) HUV-EC-C (AID 656). The settings on record: HUV-EC-C cells, caspase-3 activation (apoptosis), vehicle = 0, 100 µM tamoxifen = 100%; series mostly up to 92.2 µM. The essentials:
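Luminescent caspase-3/7 activation (aminoluciferin substrate cleavage) in HUV-EC-C cells after 16 hr compound exposure, 37°C. Signal normalized to DMSO basal and 100 uM tamoxifen as 100%; AC50 from concentration-response fitted with the Hill equation.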

A short description of experiment [6]: Cellular Toxicity (caspase-3) SHSY5Y (AID 657).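 Also: cells exposed to compound for 16 hours at 37 °C.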 The settings on record: SH-SY5Y caspase-3 activation, DMSO zero, 10 µM staurosporine = 100%; series mostly up to 91.7 µM. The method, boiled down:
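Luminescent caspase-3/7 readout (aminoluciferin release) in SH-SY5Y cells after 16 h compound exposure in complete medium. Activity scaled between DMSO basal and 10 uM staurosporine as 100%; concentration-response fitted to Hill equation for AC50.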

Experiment [7] can be described thus: Cellular Toxicity (caspase-3) BJ (AID 658).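 Also: cells exposed to compound for 16 hours.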 The settings on record: BJ fibroblasts, luminescence, normalized: DMSO 0%, staurosporine 100%; series mostly up to 91.7 µM. The essentials:
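Caspase-Glo 3/7 luminescence, read 1 hr after reagent at room temperature, in normal BJ fibroblasts exposed 16 hours at 37 °C. AC50 values from Hill-equation concentration-response, scaled between DMSO basal and 10 uM staurosporine as 100%.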

A short description of experiment [8]: Cellular Toxicity (caspase-3) MRC-5 (AID 659). The settings on record: MRC-5 cells, luminescence, normalized: DMSO 0%, 10 µM staurosporine 100%; series mostly up to 91.7 µM. The essentials: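 Luminescent Caspase-Glo 3/7 read-out (1 h, room temperature) after a 16 h, 37 °C compound exposure of MRC-5 lung fibroblasts at 1500 cells/well. Concentration-response AC50 from Hill equation; 0% DMSO, 100% 10 uM staurosporine.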

Experiment [9] in a line: Cellular Toxicity (caspase-3) Mesangial (AID 660).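 Also: combined caspase 3 and 7 activity read by Caspase-Glo luminescence; cells exposed to compound for 16 h before the caspase read.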 The settings on record: mesangial cells, normalized: DMSO 0%, 100 µM tamoxifen 100%; series mostly up to 91.7 µM. The essentials: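 Seed cells derived from normal human renal glomeruli, incubate 5 h, add compounds across concentrations and incubate 16 h at 37 °C. Caspase 3/7 activation is then quantified by luciferase light, with AC50 derived by Hill modeling.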

A short description of experiment [10]: Cellular Toxicity (caspase-3) SK-N-SH (AID 661).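 Also: cells exposed to compound for 16 hours.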 As to conditions: SK-N-SH caspase-3 activation, qHTS, DMSO as zero, staurosporine as full; series mostly up to 91.7 µM. The essentials: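 Cells were seeded and incubated 5 hr at 37 °C, dosed with compound over a concentration range for 16 hr, then given Caspase-Glo 3/7 reagent for 1 hr at room temperature before luminescence reading.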

Unmarked numbers belong to inactive results. Records with an inconclusive call do not appear. The source made the active and inactive calls. Unless noted, calls follow the shape of the dose curve; as a rule, active = well fitted curve in the direction sought with a large enough effect; inconclusive = small, poorly fitted or top-dose-only effect, or another doubt; inactive = no such curve, though single readings can be large; an effect the other way counts as inactive or inconclusive.

As for `COc1cc(C[C@H]2C(=O)OC[C@@H]2Cc2ccc(OC)c(OC)c2)ccc1O`, the Potency in experiment [1] is 3.79 µM (active).
Consider `CCCCCCCCCC(=O)O`, for which the result in experiment [2], in experiment [3], in [5], in [6], in experiment [7] and in experiment [8] was inactive. Besides, the molecule was called inactive in experiment [9] and in experiment [10]. Besides, the caspase-3 activation in [4] was -4.13%.
With `C=Cc1ccccc1`, the call in experiment [2], in experiment [3], in experiment [5], in experiment [6], in experiment [7] and in experiment [8] was inactive. In addition, the outcome in experiment [9] and in experiment [10] was inactive. Also, in [4], the caspase-3 activation was -0.459%.
With `COc1ccc2[nH]c(=O)c3c(c2c1)OC(C)(C)C=C3`, the Potency result in experiment [1] is “inactive”.
`COC(C)=O`: the result in experiment [2], in experiment [3], in [5], in [6], in [7] and in experiment [8] was inactive. Also, the call in experiment [9] and in [10] was inactive. Also, the caspase-3 activation in experiment [4] is -0.555%.
On to `O=C(O)CC(O)(CC(=O)O)C(=O)O`, for which the result in experiment [2], in [3], in [5], in experiment [6], in experiment [7] and in [8] was inactive. Also, the result in [9] and in [10] was inactive. Also, the caspase-3 activation in [4] is 101% (active).
As to `CC(=O)C1=C(O)C=C2Oc3c(C(C)=O)c(O)c(C)c(O)c3[C@]2(C)C1=O`, the Potency result in [1] is “inactive”.
As to `Cc1ccc(OC[C@H](O)[C@H](C)NC(C)C)c2c1CCC2`, in experiment [1], the Potency result is “inactive”.
`CN(C)Cc1ccccc1`: the result in [2], in experiment [3], in experiment [5], in [6], in experiment [7] and in experiment [8] was inactive. The molecule was classed as inactive in experiment [9] and in experiment [10]. In addition, the caspase-3 activation in experiment [4] is 0.691%.
For `NCCCC(=O)O`, in [1], the Potency result is “inactive”.
Turning to `O=C(O)c1cc2ccccc2c(Cc2c(O)c(C(=O)O)cc3ccccc23)c1O`, the Potency entry in experiment [1] is “inactive”.
